Sampled rows, rich in hits. Any-hit rate of the full collection: about 18%.
TDP1 block: inhibitors of human tyrosyl-DNA phosphodiesterase TDP1; Q9NUW8; recombinant TDP1, AlphaScreen DNA substrate cleavage; Potency, µM (highest dose often 130 µM), without a hit: top-dose activity change, negative = inhibition, most hits filed as inhibitors; 350,000 tested, 0.28% active; AID 485290; further: nearly all actives have a fitted effect of over 40% in size
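Steps: enzyme plus compound, 15 min RT; add biotin/phosphotyrosine-FITC oligonucleotide (15 nM final), react 5 min; add donor/acceptor beads (10 ug/ml final), 10 min; read AlphaScreen. Tdp1 at 1 nM final.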
DT40 TDP1 CPT: growth inhibition of DT40 Tdp1-/-;hTDP1 cells with camptothecin (screen for TDP1 inhibitors) | chicken DT40 Tdp1-/-;hTDP1 cells + 20 nM CPT, ATP luminescence, 48 h | 420,000 tested, 12% active | Potency, µM (top dose mostly 46.2 µM), without a hit: at the top dose activity change, negative = growth inhibition, actives largely listed as inhibitors | AID 686979; further: nearly all actives have a fitted effect of over 55% in size
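Cell growth measured by CellTiter-Glo luminescence after a minimum 48 h, 37 C compound exposure with 20 nM CPT in Tdp1-knockout DT40 cells stably expressing hTDP1, seeded 400/well; qHTS titration format.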
VDR inh: blocks the human vitamin D receptor; 400,000 tested, 0.93% active; VDR-SRC2-3 peptide fluorescence polarization, 2 h; AID 504847; Potency, µM, inactives show max response, negative = inhibition, hits mostly inhibitors
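VDR–SRC2-3 interaction, FP format. Cmpds 23 nl via pintool, brief spin, 2 h ambient incubation.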
PLK1 PBD inh: inhibitors of human PLK1 polo-box domain binding. Potency, µM, without a hit: max response, negative = inhibition, most hits filed as inhibitors. AID 720504. Plk1 PBD binding of FITC phosphopeptide, fluorescence polarization. P53350. 360,000 tested, 2.8% active; further: series mostly up to about 57 µM; nearly all actives have a fitted effect of over 65% in size
GCN5L2 inh: GCN5L2 (KAT2A) acetyltransferase inhibition; Potency, µM (top dose mostly 58.9 µM), for the others: top-dose activity change, negative = inhibition, actives largely listed as inhibitors; Q92830; 390,000 tested, 0.21% active; GCN5L2 HAT assay, ThioGlo1 CoA-SH fluorescence
Target sequence (Q92830 whole entry, looked up): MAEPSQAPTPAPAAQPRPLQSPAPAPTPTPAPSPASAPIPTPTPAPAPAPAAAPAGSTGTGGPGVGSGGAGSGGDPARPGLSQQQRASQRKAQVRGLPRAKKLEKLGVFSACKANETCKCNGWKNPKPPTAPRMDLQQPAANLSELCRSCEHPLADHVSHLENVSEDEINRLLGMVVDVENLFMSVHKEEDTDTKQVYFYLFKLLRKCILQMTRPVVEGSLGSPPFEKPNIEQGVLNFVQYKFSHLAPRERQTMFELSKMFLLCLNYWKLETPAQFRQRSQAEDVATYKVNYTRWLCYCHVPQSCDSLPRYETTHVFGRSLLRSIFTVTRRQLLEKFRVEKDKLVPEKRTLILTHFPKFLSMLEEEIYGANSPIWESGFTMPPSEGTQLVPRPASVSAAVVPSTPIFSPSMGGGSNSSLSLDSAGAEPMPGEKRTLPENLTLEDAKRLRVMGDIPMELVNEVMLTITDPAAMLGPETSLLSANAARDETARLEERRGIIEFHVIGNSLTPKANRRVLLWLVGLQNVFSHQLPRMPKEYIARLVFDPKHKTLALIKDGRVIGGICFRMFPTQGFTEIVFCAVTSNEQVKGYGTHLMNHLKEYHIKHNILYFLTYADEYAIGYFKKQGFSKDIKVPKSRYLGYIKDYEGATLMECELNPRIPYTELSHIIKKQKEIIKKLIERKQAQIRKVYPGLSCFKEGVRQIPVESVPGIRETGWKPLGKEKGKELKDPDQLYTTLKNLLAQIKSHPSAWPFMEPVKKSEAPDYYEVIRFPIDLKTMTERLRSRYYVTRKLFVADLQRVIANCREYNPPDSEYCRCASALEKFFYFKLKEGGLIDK
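Free CoA generated was detected with ThioGlo1 (50uM) fluorescence at Ex340nm/Em540nm, read immediately and after 20 min at room temperature. Enzyme, 20 nM in HEPES pH 7.5 buffer, saw compounds 15 min before adding 75uM H3(1-25) peptide and 70uM acetyl-CoA.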
DT40 TDP1 no CPT: qHTS for Inhibitors of human tyrosyl-DNA phosphodiesterase 1 (TDP1): qHTS in cells in absence of CPT. DT40 Tdp1-/- hTDP1 cells, no CPT, ATP luminescence, 48 h. Potency, µM (highest dose often 46.2 µM), for the others: at the highest dose activity change, negative = growth inhibition, most hits filed as inhibitors. 420,000 tested, 15% active. AID 686978, 2013; further: nearly all actives have a fitted effect of over 55% in size
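Compound effects on proliferation are scored in DT40 Tdp1-/-;hTDP1 cells in the absence of CPT. ATP levels (CellTiter-Glo luminescence) are recorded after a ≥48 hr, 37 °C incubation.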
* hit, by the source's call; u = inconclusive; x = no result given; [ ] = dose if it differs, or a comment. The call rests on the fitted dose curve; in most records, active means well fitted curve in the direction sought with a large enough effect; inconclusive means small, poorly fitted or top-dose-only effect, or another doubt; inactive means no such curve, though single readings can be large; an effect the other way counts as inactive or inconclusive. On the % scale 0 is the no-effect control and ±100 the full control effect; potency means the concentration at half of the fitted maximal effect.

SMILES | TDP1 block | DT40 TDP1 CPT | VDR inh | PLK1 PBD inh | GCN5L2 inh | DT40 TDP1 no CPT
COc1cc(OC)cc(-n2c(=O)c3sccc3n(Cc3ccc(F)cc3)c2=O)c1 | 0% | -19% | 5% | x | 0% | u
CCOCCCNC(=O)CCc1nnc2n(CCC(C)C)c(=O)c3ccccc3n12 | x | -17% | -2% | -10% | -2% | u
CCOC(=O)c1cc(-c2cccnc2)nn1-c1ccccc1C | 4% | u | u | 27µM* | -1% | u
CC(C)c1cc(C(N)=O)c(NC(=O)c2cccc(COc3ccc(Cl)cc3)c2)s1 | -4% | 26µM* | 12% | -3% | -16% | u
Cn1ccc2cc(S(=O)(=O)N3CCCN(C(=O)Nc4ccccc4Br)CC3)ccc21 | -4% | x | -6% | x | -4% | x
COc1ccccc1C(=O)Nc1c2c(nn1-c1cccc(C)c1C)CS(=O)(=O)C2 | 1% | u | 1% | -3% | -12% | -20%
Cc1ccc(S(=O)(=O)NN=Cc2ccccc2Cl)cc1 | x | 23µM* | x | -2% | x | u
OC(COCc1ccccc1)CN1CCCC1 (stereo not given) | 2% | -9% | -14% | -6% | -3% | -8%
CC(C)(C)c1cc(CCC(=O)NCc2ccccn2)cc(C(C)(C)C)c1O | 2% | u | 15% | -1% | -3% | -18%
COc1ccc(/C=C/C(=O)N(C)CC(=O)Nc2cccc(F)c2)cc1S(=O)(=O)N1CCCCC1 | 1% | 18µM* | -12% | -3% | -5% | 16µM*
CCOc1ccccc1N(CC(=O)Nc1cc(OC)ccc1OC)S(=O)(=O)c1ccccc1 | x | u | -5% | 3% | -3% | u
C=CCN(c1ccccc1)S(=O)(=O)c1cccc(C(=O)N2CCN(c3ncccn3)CC2)c1 | 3% | 6.5µM* | -6% | -2% | -15% | 3.7µM*
COc1ccc(-c2c(C3C4C=CCCC4(C)C(=O)N3Cc3ccccc3)ccc3ccccc23)cc1OC (stereo not given) | 11% | x | -25% | x | x | x
COc1ccc(-c2csc(NC(=O)c3ccoc3C)n2)cc1 | 5% | -26% | 16% | -7% | -23% | 12µM*
CCC/C(=C1/c2ccccc2C(=O)N1c1ccccc1)c1ccc2[nH]ccc2c1 | 0% | 16µM* | 3% | 1% | -11% | 16µM*
Cc1ccc(CN2CCC(CNc3ncnc4onc(-c5ccc(F)cc5)c34)CC2)cc1 | 6% | -40% | 18% | x | 13% | 23µM*
COc1ccc(CNC(=O)c2ccc3c(c2)NC(=O)C(CS(=O)(=O)Cc2ccccc2Cl)N3)cc1 (stereo not given) | 6% | u | 5% | x | -3% | u
COc1cc(C)ccc1OCC(=O)Nc1ccccc1N1CCOCC1 | -3% | -23% | -18% | -9% | 2% | u
CC[C@H]1C2=C3C(CC[C@H]4C(OCc5ccc(F)cc5C(F)(F)F)OC[C@](C)([C@@H]34)N(C(=O)OC(C)(C)C)C2)C(COC)C1COC (stereo not given in full) | 3% | x | x | x | x | x
CCc1nn(-c2ccccc2)c2nc(-c3cccc(OC)c3)c3cc(OC)c(OC)cc3c12 | 2%[12.3 µM] | 3% | 7% | x | -7% | -2%
COC(=O)c1ccc(CN2CCCC(CO)(Cc3ccc(F)cc3F)C2)cc1 (stereo not given) | x | -14% | 4% | -25% | -3% | u
O=S1(=O)C[C@H](N2CCOCC2)[C@@H](COCc2ccccc2)N1 | x | -16% | x | -8% | x | -23%
Cc1ccc2nc(-c3ccc(Br)cc3)cc(C(=O)NCC3CCCO3)c2c1 (stereo not given) | x | 15µM* | x | 4% | x | 15µM*
Cc1cc2nc(CSc3ccccc3)cc(=O)n2[nH]1 | 8% | -10% | 13% | 21µM* | -11% | -21%
Cc1ccc(S(=O)(=O)Nc2ccc3c(c2)c(C(=O)OC(C)C)c(C)n3S(=O)(=O)c2ccc(C)cc2)cc1 | x | u | 5% | x | -28% | u
SMILES | TDP1 block | DT40 TDP1 CPT | VDR inh | PLK1 PBD inh | GCN5L2 inh | DT40 TDP1 no CPT
COc1ccccc1C1NC(c2ccc3c(c2)OCO3)=CC(c2cc(Cl)ccc2O)N1 (stereo not given) | 3% | 7.9µM* | -28% | x | x | 4µM*
COc1ccc(CN(C)CCCn2cnc3c(OC)ncnc32)cc1OC | x | 2% | x | -5% | x | 8%
COc1cc(NS(=O)(=O)c2ccc3c(c2)CCCN3C(C)=O)cc(OC)c1OC | 2% | 8.2µM* | 5% | x | -2% | 9.2µM*
CC(C)(C)Nc1nc(Nc2ccc([N+](=O)[O-])cc2)nc(NC(C)(C)C)n1 | x | 21µM* | 4% | -2% | u | 21µM*
Cc1ccc(NC(=O)c2ccc(F)c(S(=O)(=O)N3CCc4ccccc4C3)c2)cc1F | 5% | u | 0% | x | 0% | 23µM*
CS(=O)(=O)c1oc(-c2ccc(F)cc2)nc1S(=O)(=O)c1ccc(Cl)cc1 | 0% | 0.58µM* | u | x | -1% | 0.82µM*
O=C1NC(=S)N/C1=C\c1ccccc1OCc1ccc(C(=O)O)cc1 | 0% | -10% | 28% | -8% | -10% | -15%
COc1ccc(NC(=O)C23CC4CC(C2)CC(n2cnc(Br)n2)(C4)C3)cc1Cl | 1% | u | -6% | -5% | 1% | 23µM*
CN(Cc1ccccc1)S(=O)(=O)c1ccc(NC(=O)c2cc(=O)c3ccccc3o2)cc1 | 2% | 13µM* | -6% | x | -6% | 16µM*
CN1C2CCC1CC(NC(=O)c1ccc(Cl)cc1)C2 (stereo not given) | 4% | -2% | 0% | 0% | -3% | -4%
O=C1c2cnc3nc(SCc4ccccc4)nn3c2CC2c3ccccc3CCN12 (stereo not given) | -3% | u | -4% | -9% | -3% | 18µM*
O=C(c1ccc(Cl)c([N+](=O)[O-])c1)N1CCN(c2ccccn2)CC1 | 1% | -10% | -6% | 0% | -2% | u
Cc1ccc2c(C)ccnc2c1 | x | 10µM* | x | x | x | 7.1µM*
COc1ccc(C(CNC(=O)c2cc(S(=O)(=O)NCc3ccccc3)ccc2C)N2CCOCC2)cc1 (stereo not given) | x | 1% | 12% | -10% | -4% | -20%
Cc1ccc2c(c1)nnn2C1CCN(CC(=O)Nc2ccccc2N2CCOCC2)CC1 | 6% | 18µM* | -15% | -8% | -3% | 23µM*
CC(=O)OC[C@@H]1O[C@H](CCO/N=C(\C)CCN2CCc3nc(-c4ccccc4)c(-c4ccccc4)cc3C2)C=C[C@@H]1OC(C)=O | -4%[21 µM] | x | x | x | x | x
Cc1cccc(NS(=O)(=O)c2ccc(C(=O)N3CCCCCC3)cc2)c1C | 1% | u | 2% | 2% | 0% | 23µM*
O=C(Nc1ccccc1Br)c1cnn2c1NC(=C1CC1)C=C2C(F)F | x | -5% | x | x | x | u
